# Literature values in PubChem BioAssay AID977608.
# Screen size: about 4,300 compounds; about 4,300 (100%) were called active. Cut-off not given; nearly all actives show IC50 up to about 1400 µM. The set was probably picked from earlier hits. This is one part of the list. Where a SMILES comes first, the peptide text is derived from it. [ ]: non-standard residue; d: D form. The star is where a group is joined. Thr(P(OH)3+) = C[C@@H](O[P+](O)(O)O)[C@H](N)C(=O)O; Pentanoyl(5-cHex) = O=C(CCCCC1CCCCC1)*; Ahx = NCCCCCC(=O)O
# Assay: literature IC50 values for PDB complexes, PDB-derived complexes (AID 977608)
# Conditions: PDB protein-ligand complexes
smiles,measurement,setting,value
c1ccc2c(c1)[nH]c1cncnc12,IC50,"protein: DUAL SPECIFICITY PROTEIN KINASE TTK, PDB entry 4bi0",58600 nM (active)
Cc1cccc(Cc2nn(C(C)(C)C)c3ncnc(N)c23)c1,IC50,"protein: Proto-oncogene tyrosine-protein kinase Src, PDB entry 4lgg",3 nM (active)
O=CN1CCN(c2nc(-c3ccccc3)ns2)CC1,IC50,"protein: Fatty-acid amide hydrolase 1, PDB entry 4hbp",3.8 nM (active)
N=CCNC(=O)[C@@H]1C[C@@H](S(=O)(=O)c2ccccc2)C[C@H]1C(=O)N1CCOCC1,IC50,"protein: CATHEPSIN S, PDB entry 4bsq",0.7 nM (active)
C=C1CC[C@@H](O[C@H]2C[C@@](O)([C@H](C)NC(=O)c3[nH]c(C)c(Cl)c3Cl)[C@H](O)[C@@H](C)O2)[C@@H]2C=C[C@H](C)[C@H](/C(O)=C3/C(=O)[C@H](C(C)C)N([C@@H]4O[C@@H](C)[C@@H](OC(N)=O)[C@@H](OC(C)=O)[C@H]4OC)C3=O)[C@@H]12,IC50,"protein: DNA GYRASE SUBUNIT B GyrB24, PDB entry 4urm",9 nM (active)
same,IC50,"protein: DNA TOPOISOMERASE IV, B SUBUNIT ParE43, PDB entry 4url",500 nM (active)
C/C=C\NC(=O)Nc1nc2cc(-c3cccnc3)c(=O)n(CCC(C)C)c2s1,IC50,"protein: Topoisomerase IV subunit B, PDB entry 4mot",50 nM (active)
COc1cc(-c2n[nH]c3ccc(C[C@@H](C#N)C(=O)NC(C)(C)CO)cc23)cc(OC)c1OC,IC50,"protein: Ribosomal protein S6 kinase alpha-3 (T493M muation), PDB entry 4jg8",2.5 nM (active)
O=C1N=Nc2nnc(-c3c(-c4ccccc4)nn4ccccc34)cc21,IC50,"protein: Insulin receptor (K1278N mutation), PDB entry 4ibm",1800 nM (active)
Cc1ccccc1S(=O)(=O)N(CCN(Cc1cncn1C)c1ccc(C=N)cc1)CC1CCN(C(=O)OC(C)(C)C)CC1,IC50,"protein: CaaX farnesyltransferase alpha subunit Ram2, PDB entry 4lnb",275 nM (active)
COc1ccccc1-c1noc2nc(C)[nH]c(=O)c12,IC50,"protein: Class III chitinase ChiA1, PDB entry 4tx6",2600 nM (active)
CC[C@H](C)[C@H](NC(=O)[C@@H](c1cc(Cl)cc(Cl)c1)N(C)C)C(=O)NCc1ccnc(C=N)n1,IC50,"protein: Protease AVP8, PDB entry 4pis",60 nM (active)
COc1ccc([C@]2(C)CCSC(N)N2)cc1 (stereo partly drawn),IC50,"protein: BETA-SECRETASE 1, PDB entry 4bek",41200 nM (active)
O[P+](O)(O)C(Nc1ncnc2sc(-c3ccc(C4C=C4)cc3)cc12)[P+](O)(O)O,IC50,"protein: Farnesyl pyrophosphate synthase, human FPPS, PDB entry 4l2x",39 nM (active)
Cc1ccc(-c2cc3c(NC([P+](O)(O)O)[P+](O)(O)O)ncnc3s2)cc1,IC50,"protein: Farnesyl pyrophosphate synthase, human FPPS, PDB entry 4jvj",22 nM (active)
O=C(C[P+](O)(O)O)OC1[C@@H](O[P+](O)(O)O)[C@H](O[P+](O)(O)O)C(OCc2ccccc2)[C@H](O[P+](O)(O)O)[C@H]1O[P+](O)(O)O (stereo partly drawn),IC50,"protein: Inositol hexakisphosphate and diphosphoinositol-pentakisphosphate kinase 2 PPIP5K2, PDB entry 4nzn",420 nM (active)
O=C(C[P+](O)(O)O)OC1[C@@H](O[P+](O)(O)O)[C@H](O[P+](O)(O)O)C(O[P+](O)(O)O)[C@H](O[P+](O)(O)O)[C@H]1O[P+](O)(O)O (stereo partly drawn),IC50,"protein: Inositol hexakisphosphate and diphosphoinositol-pentakisphosphate kinase 2 PPIP5K2, PDB entry 4nzm",140 nM (active)
CCCCCCCNCC([P+](O)(O)O)[P+](O)(O)O,IC50,"protein: Farnesyl pyrophosphate synthase, PDB entry 4dwg",58 nM (active)
CCCCCCNCC([P+](O)(O)O)[P+](O)(O)O,IC50,"protein: Farnesyl pyrophosphate synthase, PDB entry 4e1e",490 nM (active)
CCCCCNCC([P+](O)(O)O)[P+](O)(O)O,IC50,"protein: Farnesyl pyrophosphate synthase, PDB entry 4dwb",1840 nM (active)
CCCNCC([P+](O)(O)O)[P+](O)(O)O,IC50,"protein: Farnesyl pyrophosphate synthase, PDB entry 4dxj",38 nM (active)
CC(=O)N[C@H]1[C@@H](O[P+](O)(O)O[P+](O)(O)OC[C@H]2O[C@@H](n3ccc(=O)[nH]c3=O)[C@H](O)[C@@H]2O)O[C@H](CO)[C@@H](O)[C@@H]1O[C@H](C)C(=O)N[C@@H](C)C(=O)N[C@H](CCC(=O)N[C@@H](CSCCc1cn([C@@H]2[C@H](O)[C@@H](CO[P+](O)(O)O[C@H]3[C@@H](O)[C@H](n4ccc(N)nc4=O)O[C@@H]3CO[P+](O)(O)O[C@H]3[C@@H](O)[C@H](n4ccc(N)nc4=O)O[C@@H]3COP(O)O)O[C@H]2n2cnc3c(N)ncnc32)nn1)C(=O)N[C@H](C)C(=O)N[C@H](C)C(=O)O)C(=O)O,IC50,"protein: FemX, PDB entry 4ii9",930 nM (active)
CN(Cc1cnc2c(n1)C(N)NC(N)N2)c1ccc(C(=O)N[C@@H](CCC(=O)O)C(=O)O)cc1 (stereo partly drawn),IC50,"protein: Lactobacillus casei dihydrofolate reductase, PDB entry 1ao8",6 nM (active)
NCC[C@H](C1CC=CC1)n1cc(-c2ncnc3[nH]ccc23)cn1,IC50,"protein: Proto-oncogene tyrosine-protein kinase Src, PDB entry 4u5j",2930 nM (active)
CC(C)COC(=O)N[C@H](CC=O)c1ccccc1,IC50,"protein: RHOMBOID PROTEASE GLPG, PDB entry 3zmj",11700 nM (active)
O=CC[C@@H](NC(=O)OC1CCCC1)c1ccccc1,IC50,"protein: RHOMBOID PROTEASE GLPG, PDB entry 3zmh",5270 nM (active)
O=CC[C@@H](NC(=O)Oc1ccccc1)c1ccccc1,IC50,"protein: RHOMBOID PROTEASE GLPG, PDB entry 3zmi",1120 nM (active)
same,IC50,"protein: RHOMBOID PROTEASE GLPG, PDB entry 3zot",1120 nM (active)
CSCC[C@H](NC(=O)[C@@H](NC(=O)[C@H](CO)NC(=O)[C@H](Cc1cnc[nH]1)NC(=O)[C@H](CC(C)C)NC(=O)[C@@H]1CCCN1C(=O)CC12CC3CC(CC(C3)C1)C2)[C@@H](C)O[P+](O)(O)O)C(N)=O (HELM PEPTIDE1{[O=C(CC12CC3CC(CC(C3)C1)C2)[*:2]].P.L.H.S.[C[C@@H](O[P+](O)(O)O)[C@H](N[*:1])C(=O)[*:2]].M.[am]}$$$$V2.0),IC50,"protein: Serine/threonine-protein kinase PLK1, PDB entry 4lkl",820 nM (active)
CSCC[C@H](NC(=O)[C@@H](NC(=O)[C@H](CO)NC(=O)[C@H](Cc1cnc[nH]1)NC(=O)[C@H](CC(C)C)NC(=O)[C@@H]1CCCN1C(=O)CCCCCNC(=O)CCCCC1CCCCC1)[C@@H](C)O[P+](O)(O)O)C(N)=O ({Pentanoyl(5-cHex)-Ahx}-PLHS[Thr(P(OH)3+)]M-NH2),IC50,"protein: Serine/threonine-protein kinase PLK1, PDB entry 4lkm",460 nM (active)
Cc1[nH]c2ccccc2c1CCNC(=O)c1ccccc1F,IC50,"protein: Arp2/3 complex, PDB entry 3ukr",12000 nM (active)
NC1CCC(Nc2nccc(-c3cccnc3Oc3ccc(NS(=O)(=O)c4ccccc4)c4ccccc34)n2)CC1 (stereo not drawn),IC50,"protein: Mitogen-activated protein kinase 10 JNK3, PDB entry 4u79",400 nM (active)
O=C(COc1ccccc1[P+](O)(O)O)Nc1cc(Cl)cc(Cl)c1,IC50,"protein: 14-3-3 protein sigma, PDB entry 4dhs",16000 nM (active)
